In PubChem BioAssay (NCI):
The panel holds about 79,000 compounds, 15% with a hit somewhere; the sample as a whole holds those more often. Calls of active or inactive are those of the source. No stated cut-off is given here; in the data, active means growth inhibition above about 70%; inactive means the rest.

Tests used:
[1] = NCI Yeast Anticancer Drug Screen. Data for the rad50 strain (AID 155);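 further: 0% = growth of vehicle-only cultures of the same strain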; conditions: S. cerevisiae rad50 strain growth inhibition, active compounds read high
Outline: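 Yeast carrying a defined DNA repair defect were exposed to test compounds, and growth was compared with vehicle-treated controls to give percent inhibition.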

[2] = NCI Yeast Anticancer Drug Screen. Data for the mec2-1 strain (AID 157); conditions: S. cerevisiae mec2-1 strain, active compounds read high
Outline: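 Cells of the genetically defined mec2-1 yeast strain are incubated with test compound. Inhibition of growth is calculated against vehicle-treated controls.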

[3] = NCI Yeast Anticancer Drug Screen. Data for the sgs1 mgt1 strain (AID 161);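 further: 0% = growth of cultures given vehicle only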; conditions: S. cerevisiae sgs1 mgt1 strain, active compounds read high
Outline: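 Inhibition of yeast growth, normalised to vehicle-treated controls, is reported for a strain bearing genetic alterations in DNA damage repair.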

[4] = NCI Yeast Anticancer Drug Screen. Data for the cln2 rad14 strain (AID 165);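 further: 0% = growth equal to vehicle treated cultures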; conditions: S. cerevisiae cln2 rad14 strain, active compounds read high
Outline: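 The screen exposed genetically defined yeast (cln2 rad14) to test compounds and scored growth inhibition relative to vehicle-treated controls.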

[5] = NCI Yeast Anticancer Drug Screen. Data for the bub3 strain (AID 167); conditions: S. cerevisiae bub3 mutant strain, active compounds read high
Outline: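 Compounds were applied to a genetically altered yeast strain carrying a cell-cycle control defect. Growth inhibition was scored against vehicle-treated controls.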

[6] = NCI Yeast Anticancer Drug Screen. Data for the mlh1 rad18 strain (AID 175); conditions: S. cerevisiae mlh1 rad18 strain growth inhibition, active compounds read high
Outline: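 Compound-treated yeast growth, normalised to vehicle controls. Strain bears defined DNA repair mutations.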

[7] = at 5.0 µM (retest, dose inferred, filed as 0.5)
[8] = at 50.0 µM (retest, dose inferred, filed as 5.0)

Measured: growth inhibition

O=C1C(Cl)=C(N2CCN(c3ccccn3)CC2)C(=O)c2ncccc21
inactive: [1]; [7] 40% | [2]; [7] 21% | [3]; [7] 23% | [4]; [7] 10% | [5]; [7] 50% | [6]; [7] 34%
active: [1]; [8] 94% | [1]; at 50.0 µM 85.3% | [2]; [8] 98% | [2]; at 50.0 µM 88.8% | [3]; [8] 97% | [3]; at 50.0 µM 91% | [4]; [8] 96% | [4]; at 50.0 µM 89.4% | [5]; [8] 98% | [5]; at 50.0 µM 88.6% | [6]; [8] 97% | [6]; at 50.0 µM 89.1%

O=C1C=CC(=O)N1c1ccc(-c2ccc(N3C(=O)C=CC3=O)cc2)cc1
active: [2]; [8] 87% | [3]; [8] 82% | [5]; [8] 80% | [6]; [8] 79%
inactive: [1]; [7] 41% | [1]; [8] 68% | [1]; at 50.0 µM 48.3% | [2]; [7] 56% | [2]; at 50.0 µM 35.6% | [3]; [7] 60% | [3]; at 50.0 µM 60.6% | [4]; [7] 18% | [4]; [8] 57% | [4]; at 50.0 µM 27.1% | [5]; [7] 33% | [5]; at 50.0 µM 46% | [6]; [7] 58% | [6]; at 50.0 µM 57.5%

CCCCCCC(C)OC(=O)c1ccccc1C(=O)O (configuration not stated)
inactive: [1]; [7] 7% | [1]; [8] 17% | [1]; at 50.0 µM 11.5% | [2]; [7] -11% | [2]; [8] 10% | [2]; at 50.0 µM 0.2% | [3]; [7] -6% | [3]; [8] 16% | [3]; at 50.0 µM 17.9% | [4]; [7] 6% | [4]; [8] 31% | [4]; at 50.0 µM 63.5% | [5]; [7] -3% | [5]; [8] 9% | [5]; at 50.0 µM 13.3% | [6]; [7] -13% | [6]; [8] 12% | [6]; at 50.0 µM 14.8%

CC(C)C(Sc1nc(-c2ccccc2)c(-c2ccccc2)[nH]1)c1n[nH]c(=S)n1-c1ccccc1 (configuration not stated)
inactive: [1]; [7] -1% | [2]; [7] 12% | [3]; [7] -13% | [4]; [7] -24% | [5]; [7] -1% | [6]; [7] -3%
active: [1]; [8] 97% | [1]; at 50.0 µM 95.8% | [2]; [8] 98% | [2]; at 50.0 µM 97.1% | [3]; [8] 98% | [3]; at 50.0 µM 96.8% | [4]; [8] 97% | [4]; at 50.0 µM 94.3% | [5]; [8] 98% | [5]; at 50.0 µM 96.9% | [6]; [8] 97% | [6]; at 50.0 µM 95.9%

Cc1ccccc1N1C(=O)c2ccccc2C1=O
inactive: [1]; [7] 1% | [1]; [8] 8% | [1]; at 50.0 µM 61.1% | [2]; [7] -6% | [2]; [8] 11% | [3]; [7] 1% | [3]; [8] 7% | [4]; [7] 6% | [4]; [8] 9% | [5]; [7] 1% | [5]; [8] 16% | [6]; [7] 0% | [6]; [8] 8%
active: [2]; at 50.0 µM 98.8% | [3]; at 50.0 µM 90.1% | [4]; at 50.0 µM 83.3% | [5]; at 50.0 µM 98.2% | [6]; at 50.0 µM 84%

COc1cc2cnc(-c3ccccc3)cc2cc1OC
active: [1]; [8] 71% | [2]; [8] 76% | [4]; [8] 99% | [5]; [8] 99% | [5]; at 50.0 µM 81.3%
inactive: [1]; [7] 14% | [1]; at 50.0 µM 43.5% | [2]; [7] 11% | [2]; at 50.0 µM 17.6% | [3]; [7] 5% | [3]; [8] 63% | [3]; at 50.0 µM 13.9% | [4]; [7] -15% | [4]; at 50.0 µM 26.9% | [5]; [7] 48%

CCCCCCCCC1(C(=O)OCCN(CC)CC)CCCCC1
active: [1]; [8] 99% | [1]; at 50.0 µM 99.8% | [2]; [8] 100% | [2]; at 50.0 µM 99.8% | [3]; [8] 99% | [3]; at 50.0 µM 99.5% | [4]; [8] 100% | [4]; at 50.0 µM 99.8% | [5]; [8] 99% | [5]; at 50.0 µM 99.2% | [6]; [8] 98% | [6]; at 50.0 µM 99.7%
inactive: [1]; [7] 8% | [2]; [7] 0% | [3]; [7] 36% | [4]; [7] 13% | [5]; [7] 22% | [6]; [7] 12%

CCCCCCCCCCCCCCCC[N+](C)(C)C(C)c1ccc(OC)cc1 (configuration not stated)
active: [1]; [7] 98% | [1]; [8] 98% | [1]; at 50.0 µM 90.6% | [2]; [7] 98% | [2]; [8] 98% | [2]; at 50.0 µM 90.2% | [3]; [7] 98% | [3]; [8] 99% | [3]; at 50.0 µM 90% | [4]; [7] 98% | [4]; [8] 99% | [4]; at 50.0 µM 85.8% | [5]; [7] 98% | [5]; [8] 98% | [5]; at 50.0 µM 92.3% | [6]; [7] 98% | [6]; [8] 97% | [6]; at 50.0 µM 91.8%

Nc1nnc(CCC(=O)Nc2ccccc2Cl)o1
inactive: [1]; [7] -2% | [1]; [8] -5% | [1]; at 50.0 µM -1.3% | [2]; [7] 0% | [2]; [8] 4% | [3]; [7] -6% | [3]; [8] -2% | [4]; [7] 7% | [4]; [8] 9% | [5]; [7] 1% | [5]; [8] 2% | [6]; [7] -5% | [6]; [8] 2%
active: [2]; at 50.0 µM 79.5% | [3]; at 50.0 µM 98.5% | [4]; at 50.0 µM 98.2% | [5]; at 50.0 µM 98.8% | [6]; at 50.0 µM 98.5%

O=C(NNc1ccccc1)c1ccc([N+](=O)[O-])cc1
inactive: [1]; [7] 31% | [2]; [7] 10% | [3]; [7] 34% | [4]; [7] 20% | [5]; [7] 25% | [6]; [7] 32%
active: [1]; [8] 95% | [1]; at 50.0 µM 99% | [2]; [8] 96% | [2]; at 50.0 µM 99.2% | [3]; [8] 97% | [3]; at 50.0 µM 99% | [4]; [8] 96% | [4]; at 50.0 µM 92% | [5]; [8] 96% | [5]; at 50.0 µM 99.6% | [6]; [8] 97% | [6]; at 50.0 µM 98.7%
